These results are taken from PubChem BioAssay (NCI).

Where “and” joins values, the source holds several entries; their conditions need not be identical. Identical values can stand only once. About 79,000 compounds went through this panel and 15% of them were active in at least one assay; those are over-represented in the sample as a whole. A number with no mark means an inactive call. Calls of active or inactive are those of the source. No stated cut-off is given here; in the data, active means growth inhibition above about 70%; inactive means the rest.

A short description of experiment [1]: NCI Yeast Anticancer Drug Screen. Data for the rad50 strain (AID 155).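 Further: 0% = growth of vehicle-only cultures of the same strain.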 Particulars: S. cerevisiae rad50 strain growth inhibition, active compounds read high. In outline:
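Compounds were tested on a yeast strain with an engineered DNA damage repair alteration; the reported value is growth inhibition normalised to vehicle treatment.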

The nature of experiment [2]: NCI Yeast Anticancer Drug Screen. Data for the mec2-1 strain (AID 157). The settings on record: S. cerevisiae mec2-1 strain, active compounds read high. In outline:
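Yeast mec2-1 mutant treated with compound. Readout: growth inhibition vs vehicle controls.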

A short description of experiment [3]: NCI Yeast Anticancer Drug Screen. Data for the sgs1 mgt1 strain (AID 161).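 Further: 0% = growth of cultures given vehicle only.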 The settings on record: S. cerevisiae sgs1 mgt1 strain, active compounds read high. In outline:
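Read-out: growth inhibition vs vehicle controls. Cells: mutant yeast strain deficient in DNA damage repair.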

A short description of experiment [4]: NCI Yeast Anticancer Drug Screen. Data for the cln2 rad14 strain (AID 165).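 Further: 0% = growth equal to vehicle treated cultures.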 The settings on record: S. cerevisiae cln2 rad14 strain, active compounds read high. Put shortly: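 cln2 rad14 yeast strain; compound exposure; growth inhibition read vs vehicle controls.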
Experiment [5] is described as follows: NCI Yeast Anticancer Drug Screen. Data for the bub3 strain (AID 167). Particulars: S. cerevisiae bub3 mutant strain, active compounds read high. Put shortly: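 Growth of a checkpoint-deficient yeast mutant is measured after compound exposure. Values represent inhibition relative to vehicle.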
Experiment [6] is described as follows: NCI Yeast Anticancer Drug Screen. Data for the mlh1 rad18 strain (AID 175). Particulars: S. cerevisiae mlh1 rad18 strain growth inhibition, active compounds read high. Put shortly:
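Yeast w/ defined DNA-repair lesions; compound exposure; growth vs vehicle controls → % inhibition.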

The mark [7] stands for this setting: at 5.0 µM (retest, dose inferred, filed as 0.5).
[8] abbreviates: at 50.0 µM (retest, dose inferred, filed as 5.0).

`C[n+]1[se]nc2cc(C(=O)c3ccccc3)ccc21` (tested in a mixture with another compound): the growth inhibition in experiment [1] (setting [7]) is 99% (active); in experiment [1] (setting [8]) it was 99% (active); in experiment [1] (at 50.0 µM), 99.3% (active); in experiment [2] (setting [7]) it was 99% (active); in experiment [2] (setting [8]), 99% (active); in experiment [2] (at 50.0 µM), 99.2% (active). Also, the growth inhibition in experiment [3] (setting [7]) was 98% (active); in experiment [3] (setting [8]) it was 99% (active); in experiment [3] (at 50.0 µM), 99% (active); in experiment [4] (setting [7]), 96% (active); in experiment [4] (setting [8]), 99% (active); in experiment [4] (at 50.0 µM) it was 99% (active). The growth inhibition in experiment [5] (setting [7]) was 98% (active); in experiment [5] (setting [8]), 99% (active); in experiment [5] (at 50.0 µM) it was 99% (active); in experiment [6] (setting [7]), 99% (active); in experiment [6] (setting [8]), 99% (active); in experiment [6] (at 50.0 µM) it was 99.3% (active).

Turning to `CCC(C)(C)c1ccc(OP(=S)(S)Oc2ccc(C(C)(C)CC)cc2)cc1`, the growth inhibition is -1% in experiment [1] (setting [7]); 92% (active) in experiment [1] (setting [8]); 88.5% (active) in experiment [1] (at 50.0 µM); 3% in experiment [2] (setting [7]); 96% (active) in experiment [2] (setting [8]); 68.7% in experiment [2] (at 50.0 µM). Further, the growth inhibition in experiment [3] (setting [7]) is -7%; in experiment [3] (setting [8]) it was 95% (active); in experiment [3] (at 50.0 µM), 94.9% (active); in experiment [4] (setting [7]) it was 4%; in experiment [4] (setting [8]), 90% (active); in experiment [4] (at 50.0 µM), 90.7% (active). The growth inhibition in experiment [5] (setting [7]) was -1%; in experiment [5] (setting [8]), 94% (active); in experiment [5] (at 50.0 µM), 31.5%; in experiment [6] (setting [7]), -4%; in experiment [6] (setting [8]) it was 95% (active); in experiment [6] (at 50.0 µM), 90.5% (active).

With `COc1ccccc1/C=C(/C)[N+](=O)[O-]`, the growth inhibition in experiment [1] (setting [7]) was 96% (active); in experiment [1] (setting [8]), 99% (active); in experiment [1] (at 50.0 µM), 99.5% (active); in experiment [2] (setting [7]) it was 35% and 21%; in experiment [2] (setting [8]), 99% (active) and 100% (active); in experiment [2] (at 50.0 µM), 99.8% (active). For the same compound, the growth inhibition in experiment [3] (setting [7]) was 34% and 55%; in experiment [3] (setting [8]), 99% (active) and 100% (active); in experiment [3] (at 50.0 µM), 99.2% (active); in experiment [4] (setting [7]), 13% and 12%; in experiment [4] (setting [8]) it was 99% (active); in experiment [4] (at 50.0 µM), 99.5% (active). Also, the growth inhibition was 34% and 27% in experiment [5] (setting [7]); 99% (active) and 100% (active) in experiment [5] (setting [8]); 99.8% (active) in experiment [5] (at 50.0 µM); 34% and -4% in experiment [6] (setting [7]); 99% (active) in experiment [6] (setting [8]); 99.5% (active) in experiment [6] (at 50.0 µM).

As to `CCCCCCCCCCCCCC(=O)O`, the growth inhibition in experiment [1] (setting [7]) was -7%; in experiment [1] (setting [8]), 18%; in experiment [1] (at 50.0 µM), 4.15% and 34.9%; in experiment [2] (setting [7]), 11%; in experiment [2] (setting [8]), 63%; in experiment [2] (at 50.0 µM) it was 7.2% and -10.9%. Also, the growth inhibition in experiment [3] (setting [7]) is 11%; in experiment [3] (setting [8]), 88% (active); in experiment [3] (at 50.0 µM), 15.4% and 27.3%; in experiment [4] (setting [7]), 1%; in experiment [4] (setting [8]), 20%; in experiment [4] (at 50.0 µM) it was 66.5% and 24.1%. The growth inhibition was -7% in experiment [5] (setting [7]); 29% in experiment [5] (setting [8]); 57.7% and 11.7% in experiment [5] (at 50.0 µM); 5% in experiment [6] (setting [7]); 87% (active) in experiment [6] (setting [8]); -6.2% and 13.4% in experiment [6] (at 50.0 µM).

Turning to `CC#N.FC(F)(F)C#CC(F)(F)F.FC(F)(F)C#CC(F)(F)F.FC(F)(F)C#CC(F)(F)F.[W]`, the growth inhibition is 90% (active) in experiment [1] (setting [7]); 99% (active) in experiment [1] (setting [8]); 99.4% (active) in experiment [1] (at 50.0 µM); 83% (active) in experiment [2] (setting [7]); 99% (active) in experiment [2] (setting [8]); 99.5% (active) in experiment [2] (at 50.0 µM). The growth inhibition in experiment [3] (setting [7]) is 90% (active); in experiment [3] (setting [8]), 99% (active); in experiment [3] (at 50.0 µM), 99.7% (active); in experiment [4] (setting [7]), 85% (active); in experiment [4] (setting [8]), 99% (active); in experiment [4] (at 50.0 µM), 99.2% (active). Moreover, the growth inhibition was 94% (active) in experiment [5] (setting [7]); 99% (active) in experiment [5] (setting [8]); 99.6% (active) in experiment [5] (at 50.0 µM); 95% (active) in experiment [6] (setting [7]); 99% (active) in experiment [6] (setting [8]); 99.3% (active) in experiment [6] (at 50.0 µM).

Regarding `C=C(C)C(=O)OC1CCC2(C)C(CCC3C2CCC2(C)C(c4ccc(=O)oc4)CC4OC432)C1` (stereo not drawn), the growth inhibition was 7% in experiment [1] (setting [7]); 67% in experiment [1] (setting [8]); 71.9% (active) in experiment [1] (at 50.0 µM); 7% in experiment [2] (setting [7]); 48% in experiment [2] (setting [8]); 66.7% in experiment [2] (at 50.0 µM). Moreover, the growth inhibition in experiment [3] (setting [7]) is -10%; in experiment [3] (setting [8]), 57%; in experiment [3] (at 50.0 µM), 63.8%; in experiment [4] (setting [7]), 26%; in experiment [4] (setting [8]) it was 64%; in experiment [4] (at 50.0 µM), 60.2%. Besides, the growth inhibition was 16% in experiment [5] (setting [7]); 80% (active) in experiment [5] (setting [8]); 71.3% (active) in experiment [5] (at 50.0 µM); 21% in experiment [6] (setting [7]); 73% (active) in experiment [6] (setting [8]); 63.9% in experiment [6] (at 50.0 µM).
